Assay results from PubChem BioAssay (Tox21).
Where “and” joins values, the source holds several entries; their conditions need not be identical. Identical values can stand only once. Records with an inconclusive call do not appear. Some compounds were tested as several samples or in several runs, with calls that do not always agree. Calls of active or inactive are those of the source. Unless noted, calls follow the shape of the dose curve; as a rule, active = well fitted curve in the direction sought with a large enough effect in the repeat runs; inconclusive = weak or mixed curves; inactive = no such curve, though single readings can be large; an effect the other way counts as inactive or inconclusive.

Assays:
[1] = qHTS assay for small molecule agonists of the p53 signaling pathway (AID 651631; calls by dose curve; also: nearly all actives have a fitted effect of over 15% in size)
In short: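 Quantitative high-throughput format: 4,000 p53RE-bla HCT-116 cells/well, 5 h pre-incubation, 16 h compound exposure at 37 °C, 2 h room-temperature substrate step, fluorescence intensity measured.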

[2] = qHTS assay for small molecules that induce genotoxicity in human embryonic kidney cells expressing luciferase-tagged ATAD5 (AID 651632); also: nearly all actives have a fitted effect of over 15% in size
In short: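 A rise in luciferase signal from ATAD5-tagged HEK293T cells marks genetic stress. Cells were exposed to compounds for 16 hr at 37C, 5% CO2, then luciferase was quantified after a 30 min room-temperature incubation with Amplite.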

[3] = qHTS assay for small molecule agonists of the p53 signaling pathway - cell viability (AID 651633; calls by dose curve;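 also: p53RE-bla HCT reporter cells with a stable beta-lactamase p53 reporter; nearly all actives have a fitted effect of over 30% in size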)
In short: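 p53RE-bla cells, seeded at 4,000 per well and rested 5 h at 37 C/5% CO2, received compounds in DMSO for 16 h at 37 C. CellTiter-Glo was then added, and luminescence was read after 30 min at room temperature to gauge cytotoxicity.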

[4] = qHTS assay for small molecule disruptors of the mitochondrial membrane potential (AID 720635); also: potency is read from the fitted curve at half-maximal effect
In short: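 HepG2 cells (2,000/well) attached overnight at 37C, then took compound for 1 hr at 37C, 5% CO2. Mito-MPS dye was added for 30 min; fluorescence was read at 490/535 nm (monomers) and 540/590 nm (aggregates).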

[5] = qHTS assay to test for compound auto fluorescence at 590 nm (red) in HepG2 cells (AID 720674)
In short: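 Intrinsic compound fluorescence in the red window (Ex/Em 540/590 nm) is measured in attached HepG2 cells exposed for 1 hr, DMSO vehicle as baseline, benchmarked to Rose Bengal sodium.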

[6] = qHTS assay to test for compound auto fluorescence at 535 nm (green) in HepG2 cells (AID 720675)
[7] = qHTS assay to test for compound auto fluorescence at 460 nm (blue) in HEK293 cells (AID 720678)
In short: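 HEK293 cells (2,000/well, medium with 10% dialyzed FBS) attached 4-5 hr, then exposed to compound overnight at 37C, 5% CO2. Blue fluorescence read at 405/460 nm, with triamterene as reference fluorophore.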

[8] = qHTS assay to test for compound auto fluorescence at 590 nm (red) in HEK293 cells (AID 720679)
In short: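 HEK293 cells (2,000/well, 10% dialyzed FBS) attached 4-5 hr, then dosed with compound or DMSO and incubated overnight at 37C, 5% CO2. Red fluorescence read at 540/590 nm, Rose Bengal sodium as reference fluorophore.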

[9] = qHTS assay to test for compound auto fluorescence at 535 nm (green) in HEK293 cells (AID 720680)
[10] = qHTS assay to test for compound auto fluorescence at 460 nm (blue) in HEK293 cell free culture (AID 720681)
In short: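 Test compounds were pinned into cell-free culture medium (DMEM with 10% FBS) and fluorescence was read directly at Ex/Em 405/460 nm. Signals were expressed as fluorescence equivalents of triamterene, with DMSO vehicle as control.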

[11] = qHTS assay to test for compound auto fluorescence at 535 nm (green) in HEK293 cell free culture (AID 720682)
In short: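 Measurement is a direct plate read of green fluorescence (485 nm in, 535 nm out) after compound addition to serum-supplemented DMEM lacking cells, with fluorescein used to express intensities.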

[12] = qHTS assay to test for compound auto fluorescence at 590 nm (red) in HEK293 cell free culture (AID 720683)
In short: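 Tox21 10K library compounds were pinned into cell-free DMEM with 10% FBS and fluorescence was read at excitation 540 nm. Activity is expressed as Rose Bengal sodium equivalency.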

[13] = qHTS assay to test for compound auto fluorescence at 460 nm (blue) in HepG2 cell free culture (AID 720685)
In short: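 Cell-free plates of MEM plus 10% FBS received 23 nL compound or DMSO vehicle; blue-channel (405/460 nm) intensity scored against triamterene as reference fluorophore.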

[14] = qHTS assay to test for compound auto fluorescence at 535 nm (green) in HepG2 cell free culture (AID 720686)
[15] = qHTS assay to test for compound auto fluorescence at 460 nm (blue) in HepG2 cells (AID 720687)
In short: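 Cells (2,000/well in MEM with 10% FBS) attached overnight at 37 C, then were exposed to compound or DMSO for 1 hr at 37 C, 5% CO2. Fluorescence read at Ex/Em 405/460 nm, expressed as triamterene-equivalent signal.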

[16] = biological target: Glucocorticoid receptor (Homo sapiens) (UniProt P04150); assay: qHTS assay to identify small molecule agonists of the glucocorticoid receptor (GR) signaling pathway (AID 720691; active = well fitted activation curve with a large enough effect in the signal ratio in the repeat runs, not every such curve was filed as active; the % refers to the signal ratio); conditions: GR-bla HeLa, beta-lactamase reporter ratio, 18 h; activation: at 62.4 µM (top of the series)
In short: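 Agonist-mode qHTS in HeLa cells stably expressing a glucocorticoid-response-element beta-lactamase reporter. Fluorescence intensity read with FRET substrate (2 h, room temperature) after 18 h compound treatment at 37 C.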

[17] = biological target: Glucocorticoid receptor (Homo sapiens) (UniProt P04150); assay: qHTS assay to identify small molecule antagonists of the glucocorticoid receptor (GR) signaling pathway (AID 720692; active = well fitted inhibition curve with a large enough effect in the signal ratio in the repeat runs, not every such curve was filed as active; the % refers to the signal ratio)
In short: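 Inhibition of dexamethasone-driven (5 nM final) beta-lactamase expression was measured in GRE-reporter HeLa cells over 18 h at 37C. Fluorescence was read after 2 h with the B/G FRET substrate at room temperature.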

[18] = qHTS assay for small molecules that induce genotoxicity in human embryonic kidney cells expressing luciferase-tagged ATAD5 - cell viability (AID 651634; calls by dose curve; also: nearly all actives have a fitted effect of over 25% in size)
In short: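 Cytotoxicity counter-readout: after 15.5 hr compound treatment at 37C, live-cell protease activity in ATAD5-luciferase HEK293T cells measured by CellTiter-Fluor fluorescence, 30 min development at 37C.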

[19] = qHTS assay for small molecule disruptors of the mitochondrial membrane potential - cell viability (AID 720634; calls by dose curve;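 also: human HepG2 liver cancer cells; nearly all actives have a fitted effect of over 20% in size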)
In short: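 Cytotoxicity was quantified from ATP content by CellTiter-Glo luminescence in the same wells as the MMP dye read-out. HepG2 (2,000 cells/well) were plated overnight and exposed to compounds for 1 hr at 37 C.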

[20] = qHTS assay to test for compound auto fluorescence at 590 nm (red) in HepG2 cell free culture (AID 720684)
In short: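 Ex 540 / Em 590 nm read of compound in cell-free MEM (10% FBS). Rose Bengal sodium reference.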

Measured: Potency

Sequence of Glucocorticoid receptor (Homo sapiens) (P04150 whole entry, looked up): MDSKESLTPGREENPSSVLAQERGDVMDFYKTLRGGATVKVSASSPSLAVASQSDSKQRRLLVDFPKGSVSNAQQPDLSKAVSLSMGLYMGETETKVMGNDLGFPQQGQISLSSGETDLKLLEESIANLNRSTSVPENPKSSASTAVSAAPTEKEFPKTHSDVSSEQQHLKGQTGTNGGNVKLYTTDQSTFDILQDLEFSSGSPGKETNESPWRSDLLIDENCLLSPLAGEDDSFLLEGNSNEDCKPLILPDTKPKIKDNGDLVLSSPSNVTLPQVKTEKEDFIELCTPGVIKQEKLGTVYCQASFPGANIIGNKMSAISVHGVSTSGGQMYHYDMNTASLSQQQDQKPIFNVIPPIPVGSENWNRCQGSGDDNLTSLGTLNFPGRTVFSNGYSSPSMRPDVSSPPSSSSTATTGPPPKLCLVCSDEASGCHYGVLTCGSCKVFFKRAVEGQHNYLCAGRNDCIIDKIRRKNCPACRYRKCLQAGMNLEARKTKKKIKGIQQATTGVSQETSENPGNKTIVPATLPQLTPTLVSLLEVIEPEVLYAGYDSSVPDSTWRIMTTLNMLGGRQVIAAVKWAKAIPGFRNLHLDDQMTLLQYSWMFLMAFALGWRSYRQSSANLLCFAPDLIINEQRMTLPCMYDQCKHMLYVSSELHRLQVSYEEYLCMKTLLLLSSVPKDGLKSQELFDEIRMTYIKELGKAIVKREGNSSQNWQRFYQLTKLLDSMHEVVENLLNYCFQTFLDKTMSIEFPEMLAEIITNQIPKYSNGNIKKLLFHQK

CCCCC(CC)COC(=O)CS (stereo unspecified)
not listed: [18] | [19] | [20]
inactive: all other assays above

C=CCNC(N)=S
not listed: [4] | [13] | [16] | [17] | [19] | [20]
inactive: all other assays above

Nc1cc([N+](=O)[O-])ccc1O
active: [4] 27.3 µM
not listed: [16] | [18]
inactive: all other assays above

OCCOCCN1CCN(C2=Nc3ccccc3Sc3ccccc32)CC1
not listed: [2] | [4] | [13] | [16] | [17]
inactive: all other assays above

O=C(O)c1cc(O)c(O)c(O)c1
not listed: [13] | [16] | [17] | [18] | [20]
inactive: all other assays above

C=C(C)C(=O)O[C@H]1C[C@@H]2CC[C@@]1(C)C2(C)C
not listed: [15] | [16] | [17] | [18] | [19] | [20]
inactive: all other assays above

COc1ccc(Nc2ccccc2)c(C)c1
inactive and 48.6 µM (active): [4]
not listed: [18] | [20]
inactive: all other assays above

Cc1cc(C)c(C)cc1C
not listed: [4] | [16] | [17] | [18] | [19]
inactive: all other assays above

CCCCOC(=O)COc1ccc(Cl)cc1Cl
not listed: [13] | [15] | [16] | [17] | [18]
inactive: all other assays above
